From PubChem
Tg IFNy HTS: T. gondii growth inhibition with IFN-gamma, primary screen, cell-based; Toxoplasma gondii growth in IFN-gamma-treated host cells; active compounds read low; activity change, negative = inhibition, % (test concentration not listed); hit rate 3.8% among 69,000; AID 1259416, 2018; in the data active = activity change below about -70%, passing the limit was not always enough;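 also: host cells are HeLa cells infected with Toxoplasma gondii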
Hits are given with their value; i = inactive; ! = repeats disagree. This is one part of a sample in which hits are shown more often than they occur.

SMILES	Tg IFNy HTS
Cc1ccc(-c2nc(Cn3nnc(C(=O)NCCCc4ccccc4)c3C)c(C)o2)cc1	i
CC1(C)C(=O)N=C2c3ccccc3C(=O)C(=O)C21 (configuration not stated)	-88
C=CCSc1nc(-c2ccccc2)c(-c2ccccc2)[nH]1	i
CN(C)C(C(=O)N1CCN(S(=O)(=O)N2CCOCC2)CC1)c1ccc(F)cc1 (configuration not stated)	i
Cc1c(Br)c(C(F)(F)F)nn1CC(=O)O	i
CNC(=O)[C@@H]1CC2CN(S(=O)(=O)c3ccc(C)c(F)c3)CC2N1C (some centres not stated)	-93
CCCS(=O)(=O)N1CCc2onc(CNc3ncccn3)c2C1	i
Cc1cccc(CNc2nc(-c3nnc(-c4ccccc4)o3)nc3ccccc23)c1	-85
COc1cccc(-c2nc3c(s2)CN(S(=O)(=O)c2ccc(OC)c(OC)c2)CC3)c1	i
CN(C)C(=O)[C@H]1C[C@@H]2CCN(S(C)(=O)=O)C[C@H]2O1	i
Cc1ccc(-c2nnc(-c3nc(NCCc4ccco4)c4ccccc4n3)o2)cc1	i
CSc1ccc(CNC(=O)c2nnn(Cc3nc(-c4ccc(C)cc4)oc3C)c2C)cc1	i
COc1ccc(-c2nc3c(s2)CN(S(=O)(=O)c2ccc(C)cc2)CC3)cc1	-76
Cc1oc(-c2cccc(Cl)c2)nc1CN(C)Cc1cnn(C)c1	i
Clc1ccc2nc(N3CC(c4ccccn4)C3)sc2c1	i
COc1cccc(-c2nc3c(s2)CN(S(=O)(=O)c2cc(C)c(C)cc2C)CC3)c1	i
COc1cccc([C@@H]2CCN(Cc3ccc(C(=O)O)cc3)C[C@H]2O)c1	i
CN1CCC2(C=C(C(=O)NC3CC3)c3ccccc32)CC1	i
COCCN1CCOCC2(CCCN(C(=O)c3ccc4cc[nH]c4c3)C2)C1 (configuration not stated)	i
CCCCOC(=O)c1ccc(NC(=O)CSc2nnnn2C2CCCCC2)cc1	i
C[C@H](CO)N1C[C@H](C)[C@@H](CN(C)Cc2ccc(Oc3ccccc3)cc2)Oc2c(NC(=O)CCC(F)(F)F)cccc2C1=O	i
COc1cccc(F)c1C(=O)N1CCC(Cc2cccc(C(=O)O)c2)CC1	i
COCC1CN(C(=O)COc2ccc(C)cc2)Cc2ncn(C)c21 (configuration not stated)	i
COc1ccc(CCNC(=O)c2nnn(Cc3nc(-c4ccc(C)cc4)oc3C)c2C)cc1OC	i
NC(=O)c1cc(-c2ccnc3[nH]ccc23)ccc1Cl	-88.7
SMILES	Tg IFNy HTS
Cc1cccc(-c2nnc(-c3nc(NCc4cccnc4)c4ccccc4n3)o2)c1	i
COc1ccc(S(=O)(=O)N(C)C[C@H]2Oc3ccc(NC(=O)Nc4ccc(C(F)(F)F)cc4)cc3C(=O)N([C@H](C)CO)C[C@@H]2C)cc1	i
COC(=O)c1c(NCCN2CCCc3ccccc32)c2cc(F)ccc2[nH]c1=O	i
COc1cc(-c2noc(-c3c(O)c4ccccc4[nH]c3=O)n2)ccc1OC(C)C	i
O=C(NCc1ccccc1)c1nc2c(o1)CN(Cc1ccccc1)C2	i
CN(Cc1cc(C(C)(C)C)n[nH]1)c1cc(N2CCOCC2)nc(N)n1	i
Cc1nc(C23CC4CC(CC(C4)C2)C3)cs1	i
Cc1cc(C(F)(F)F)nc(CCNC(=O)c2c(O)cccc2O)n1	i
C=C(C)Cn1cnc(-c2ccccc2)c1-c1c(C)n(C)n(-c2ccccc2)c1=O	i
O=C(NC(=O)c1ccccc1C(F)(F)F)NN1CCOCC1	i
COc1cccc(-n2cnc3ccccc32)n1	-90
COc1ccccc1C(=O)NCCc1sc(-c2cccc(F)c2)nc1C	i
C[C@H](CO)N1C[C@H](C)[C@@H](CN(C)S(=O)(=O)c2ccc(Cl)cc2)OCCCC[C@H](C)Oc2ccc(NC(=O)Nc3ccc(C(F)(F)F)cc3)cc2C1=O	i
O=C1CCCN1Cc1ncn2c1CN(Cc1cccs1)CCC2	i
CCn1cncc1CNC(=O)c1cnn2cc(C)cnc12	i
CC(=O)N1CCCC(OCC2=CCCN(Cc3cc(C)on3)C2)C1 (configuration not stated)	i
Nc1nc(Sc2cccs2)cc(N2CC[C@H](CO)[C@H](O)C2)n1	i
Cc1nc(NS(C)(=O)=O)sc1C(=O)N1Cc2ccccc2OCC1CN(C)C (configuration not stated)	i
Cc1ccc([N+](=O)[O-])cc1S(=O)(=O)N(C)/N=C/c1cnc2ccc(Br)cn12	-80.4
CCn1c(CN2CC[C@@H](c3sccc3C)[C@H](O)C2)nc2ccccc21	i
OC[C@H]1O[C@@H](n2cnc3c(NC4CCCC4)ncnc32)[C@H](O)[C@@H]1O	i
c1cnc(OC2CCN(Cc3cnn(C4CCCCC4)c3)CC2)cn1	i
CC(C)Oc1cc(CCC(=O)NC2CC(C)(C)Cc3nc(-c4ccncc4)ncc32)on1 (configuration not stated)	i
Cc1nsc2ccc3ccsc3c12	i
COc1cc2nc(N3CCCN(C)CC3)nc(NC3CCN(Cc4ccccc4)CC3)c2cc1OC	-88
SMILES	Tg IFNy HTS
COc1cc2sc(NC(=O)Cc3c(C)noc3C)nc2cc1Cl	-79
CN(C)CCN1C(=O)c2cccc3cc(N)cc(c23)C1=O	-77
COCC1CN(C(=O)COc2ccccc2C)Cc2ncn(C)c21 (configuration not stated)	i
CO[C@@H]1CC[C@H]2CCN(C)C(=O)[C@H](C)CN(C)C(=O)c3cc(C#N)ccc3OC[C@@H]1O2	i
COc1ccc(-n2cccn2)c(CN2CCC(n3nc(C)cc3C)C2)c1 (configuration not stated)	i
COc1ccc(N2CCN(C(=O)c3cncc(NS(=O)(=O)c4ccc(C)cc4)c3)CC2)cc1	i
CC(CCNC(=O)C(C)n1c2ccccc2c2cnn(C)c(=O)c21)N1CCCC1 (configuration not stated)	i
Cc1cccc(S(=O)(=O)N2CCc3nc(-c4cnn(C)c4)nc(NC4CC4)c3C2)c1	-94
COc1cccc(NC(=O)c2nc3c(s2)CCN(c2ncccn2)CC3)c1	i
CN(CCCc1cnn(C)c1)c1nc(-c2cccnc2)nc2c1cnn2C	i
O=C(Nc1ccc(OC(F)(F)F)cc1)c1cnn(-c2ccc(Cl)cc2)c1C(F)(F)F	-86
CCCCN(Cc1ccc(C(=O)NO)cc1)C(=O)Nc1ccccc1	-85
Cc1cnn(Cc2nc(-c3ccc(NC(=O)c4cccc(C#N)c4)cc3)oc2C)c1	i
Cc1cc(C)n(-c2ccc(C(=O)Nc3nc(-c4cc(C)sc4C)cs3)cc2)n1	i
CC(Oc1ccccc1-c1ccc(-c2ccn[nH]2)cc1)C(N)=O (configuration not stated)	i
NC(=O)C1CCCc2c1[nH]c1ccc(Cl)cc21 (configuration not stated)	i
Cc1nc2ncccn2c1C(=O)NCc1cnn(-c2cccc(F)c2)c1	i
Cc1nc(-c2ccc(F)cc2)sc1CCNC(=O)c1ccc(Br)cc1	-81
O=C1OCCN1CCNC1CCC2(CCNCC2)CC1	i
O=C(Cn1cncn1)N1CCC(c2cc(-c3ccccc3Cl)n[nH]2)CC1	i
